Screening data: PubChem BioAssay, The Scripps Research Institute Molecular Screening Center
The list is not random: actives were taken first. Their share in the collection is about 3.5%.
TEAD-YAP inh – TEAD-YAP interaction inhibition; HEK-TIYL cells, TEAD-Gal4/YAP UAS-luciferase luminescence; inhibition, % at 9.12 µM; 640,000 tested, 1.4% active; in the data active = inhibition above about 32%;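 also: 0% = median of test compound wells and 100% = reference inhibitor wells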
MITF primary – human MITF inhibition, primary screen | O75030 | AlphaScreen MITF homodimerization, bead proximity signal | inhibition, % at 2.6 µM | 650,000 tested, 0.91% active | AID 1259374; in the data active = inhibition above about 50%;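 also: 0% = vehicle wells with protein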
FBW7 act – human FBW7 E3 ligase activation, primary screen; 650,000 tested, 0.13% active; AlphaScreen FBW7–phospho-cyclin E peptide binding, activator screen; Q969H0; normalized activity (activation), % at 26.1 µM; in the data active = normalized activity above about 1.9%;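 also: purified mutant Fbw7 with reduced substrate affinity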
GPR151 ag – activators of human GPR151. Q8TDV0. PathHunter beta-arrestin GPR151 cells, luminescence. activation, % at 11.2 µM. 650,000 tested, 1% active; in the data active = activation above about 4.9%;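 also: 0% = median of compound wells and 100% = cells with positive control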
Target sequence (Q8TDV0 whole entry, looked up): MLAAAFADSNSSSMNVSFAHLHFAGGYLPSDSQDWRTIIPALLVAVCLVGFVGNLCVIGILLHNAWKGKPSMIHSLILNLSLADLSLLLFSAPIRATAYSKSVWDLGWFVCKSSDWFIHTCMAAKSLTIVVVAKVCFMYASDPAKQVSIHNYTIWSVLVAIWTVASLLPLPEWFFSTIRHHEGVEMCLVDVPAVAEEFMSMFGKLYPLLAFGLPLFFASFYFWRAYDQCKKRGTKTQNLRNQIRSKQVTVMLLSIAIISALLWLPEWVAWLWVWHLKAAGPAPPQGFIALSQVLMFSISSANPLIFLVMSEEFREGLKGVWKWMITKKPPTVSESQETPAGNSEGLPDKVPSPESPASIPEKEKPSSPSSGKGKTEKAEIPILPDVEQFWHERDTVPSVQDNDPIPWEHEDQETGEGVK
Active calls of the source: *.

What do the screens show for `CCOCCCNC(=O)/C(C#N)=C/c1c(Oc2ccccc2C)nc2c(C)cccn2c1=O`?
TEAD-YAP inh: 32*; MITF primary: 4; FBW7 act: 0; GPR151 ag: 0

What do the screens show for `Cc1ccc(CN(C)S(=O)(=O)c2ccc3ccccc3c2)cc1`?
TEAD-YAP inh: 9; MITF primary: -4; FBW7 act: 0; GPR151 ag: 2

How did COc1ccccc1-c1cnc2c(Nc3cccc(C(F)(F)F)c3)nccn12 do in these assays?
TEAD-YAP inh: 6; MITF primary: 8; FBW7 act: 0; GPR151 ag: 0

Results for CC1CCc2cc(F)cc3c(O)c(C(=O)Nc4ccccn4)c(=O)n1c23 (centres undefined) ?
TEAD-YAP inh: 10; MITF primary: 8; FBW7 act: 2.0*; GPR151 ag: 0

Results for N#C/C(=C/c1ccc(-c2ccc([N+](=O)[O-])cc2)o1)C(N)=O ?
TEAD-YAP inh: 15; MITF primary: 12; FBW7 act: 2.4*; GPR151 ag: 0

How did O=C(c1cc2c(ccc3ccccc32)oc1=O)N1CCOCC1 do in these assays?
TEAD-YAP inh: -29; MITF primary: -6; FBW7 act: 0; GPR151 ag: 0

How did CNC(=O)c1ccccc1Nc1cc(NC(=O)Cc2ccccc2OC)ncc1C(F)(F)F do in these assays?
TEAD-YAP inh: 83*; MITF primary: 18; FBW7 act: 0; GPR151 ag: -1

What do the screens show for `COc1cc(Cl)c(C)cc1NC(=O)C(F)(F)F`?
TEAD-YAP inh: 0; MITF primary: 3; FBW7 act: 0; GPR151 ag: 3

How did COc1ccc(C(=O)Nc2nc3c(Cl)cccc3s2)c(OC)c1 do in these assays?
TEAD-YAP inh: 78*; MITF primary: -17; FBW7 act: 0; GPR151 ag: 1

Results for CCOC(=O)NC(=C(Cl)Cl)S(=O)(=O)c1ccc(C)cc1 ?
TEAD-YAP inh: 20; MITF primary: 12; FBW7 act: 0; GPR151 ag: 0

Results for O=C(CCl)N(CC1CCCO1)c1nc(-c2ccc(Br)cc2)cs1 (centres undefined) ?
TEAD-YAP inh: -14; MITF primary: 7; FBW7 act: 0; GPR151 ag: -1

What do the screens show for `Cc1ccc(C(=O)Cn2cncn2)cc1`?
TEAD-YAP inh: 4; MITF primary: 2; FBW7 act: 0; GPR151 ag: 2

How did CSc1ccc(Cl)c(C(=O)Nc2ccc(Br)cn2)c1 do in these assays?
TEAD-YAP inh: 35*; MITF primary: -6; FBW7 act: 0; GPR151 ag: 1

How did O=C1CCCN1C(=S)C(=S)N1CCCC1=O do in these assays?
TEAD-YAP inh: 99*; MITF primary: 21; FBW7 act: -2; GPR151 ag: 1

How did CCSCc1nnc(SCC(=O)Nc2cc(C)c(C)cc2Br)n1C do in these assays?
TEAD-YAP inh: 6; MITF primary: 1; FBW7 act: 0; GPR151 ag: 1

What do the screens show for `O=c1cc2oc3cc(O)c(O)cc3c(-c3cccc(Cl)c3Cl)c-2cc1O`?
TEAD-YAP inh: 11; MITF primary: 102*; FBW7 act: 0; GPR151 ag: -1

What do the screens show for `COc1cc(-c2cccc3cnc(Nc4ccc(-n5cnc(C)n5)cc4)nc23)ccn1`?
TEAD-YAP inh: 14; MITF primary: 28; FBW7 act: 0; GPR151 ag: 1

What do the screens show for `COc1cccc(/C=N\Nc2nnc3c(n2)[nH]c2c(C)cccc23)c1`?
TEAD-YAP inh: 2; MITF primary: 9; FBW7 act: 0; GPR151 ag: -1

Results for Cc1ccc(S(=O)(=O)N2CC=C(C(=O)Nc3ccc(C)c(Cl)c3)CC2)cc1 ?
TEAD-YAP inh: 2; MITF primary: -4; FBW7 act: 0; GPR151 ag: 0

What do the screens show for `O=C(CSc1nc2ccccc2c(=O)n1CC1CCC(C(=O)N2CCN(c3ccccc3)CC2)CC1)NC1CCCC1` (centres undefined)?
TEAD-YAP inh: -9; MITF primary: 2; FBW7 act: 0; GPR151 ag: -1

How did Cn1c(Nc2nccc(Nc3ccc(N4CCOCC4)cc3)n2)nc2ccccc21 do in these assays?
TEAD-YAP inh: 54*; MITF primary: 22; FBW7 act: 0; GPR151 ag: 4

How did CC(C)CO/N=C1\C[C@@H](O)[C@@H](O)[C@@H]2[C@@H]3C(=O)N(Cc4ccccc4)C(=O)[C@@H]3CC[C@H]12 do in these assays?
MITF primary: 8; FBW7 act: 0; GPR151 ag: 0

How did COCCCNC(=O)c1ccc2c(c1)N=C(C)c1c(C)ccc(C)c1S2 do in these assays?
TEAD-YAP inh: 56*; MITF primary: 8; FBW7 act: 0; GPR151 ag: 0

How did Cc1ccsc1C(=O)Nc1nc2ccc(S(C)(=O)=O)cc2s1 do in these assays?
TEAD-YAP inh: 62*; MITF primary: 3; FBW7 act: 0; GPR151 ag: -12

What do the screens show for `N=c1sc2c(n1CC(=O)c1ccc(Cl)cc1)CCCC2`?
TEAD-YAP inh: 37*; MITF primary: -15; FBW7 act: 0; GPR151 ag: -1

What do the screens show for `CC(=O)Nc1ncc(Cc2ccccc2F)s1`?
TEAD-YAP inh: 0; MITF primary: 10; FBW7 act: 0; GPR151 ag: 0

Results for CCCn1cc(NC(=O)c2cc(-c3ccccc3OCc3ccccc3)no2)cn1 ?
TEAD-YAP inh: 43*; MITF primary: 13; FBW7 act: 0; GPR151 ag: 2

Results for COc1ccc2cc(CN(Cc3ccccc3)C(=O)c3ccncc3)c(=O)[nH]c2c1 ?
TEAD-YAP inh: 51*; MITF primary: -7; FBW7 act: 0; GPR151 ag: 1

Results for COc1ccc(CCNc2cc(N3CCN(C(C)=O)CC3)ccc2[N+](=O)[O-])cc1OC ?
TEAD-YAP inh: 46*; MITF primary: -10; FBW7 act: 0; GPR151 ag: 1

How did CC1CCCCN1CCCNc1nc2ccccc2c2nc(-c3ccncc3)nn12 (centres undefined) do in these assays?
TEAD-YAP inh: 80*; MITF primary: 5; FBW7 act: 0; GPR151 ag: 1

What do the screens show for `CCCN1CCC2(CC1)NC(=O)N(CC(=O)NCCc1ccc(OC)c(OC)c1)C2=O`?
TEAD-YAP inh: 8; MITF primary: 15; FBW7 act: 2.7*; GPR151 ag: 0

How did CC1=CCC(/C=N/NC(=O)COc2ccccc2C#N)C(C)C1 (centres undefined) do in these assays?
TEAD-YAP inh: -14; MITF primary: -7; FBW7 act: 0; GPR151 ag: 0

What do the screens show for `O=S(=O)(c1ccc(F)cc1)N1CCc2ccccc21`?
TEAD-YAP inh: 5; MITF primary: 0; FBW7 act: 0; GPR151 ag: 1

Results for Cc1ccc(CCNC(=O)Cn2ncc3c2-c2cc(C)ccc2OC3)cc1 ?
TEAD-YAP inh: 17; MITF primary: 2; FBW7 act: 0; GPR151 ag: 0

What do the screens show for `CC1CN=C(N(C)C(=O)Nc2cccc(Cl)c2)S1` (centres undefined)?
TEAD-YAP inh: -20; MITF primary: 2; FBW7 act: 0; GPR151 ag: -1

What do the screens show for `COc1ccc(C2CC(=O)C3=C(C2)NC(C)=C(C(=O)OC(C)C)C3c2ccccc2OC)cc1OC` (centres undefined)?
TEAD-YAP inh: 1; MITF primary: 14; FBW7 act: 1; GPR151 ag: -1

How did CCc1cc(=O)[nH]c(SCC(=O)N(CC)CC)n1 do in these assays?
TEAD-YAP inh: 13; MITF primary: 8; FBW7 act: 0; GPR151 ag: 2
